Data on 80 molecules can be found in PubChem BioAssay AID651658 (Broad Institute, 2012).

Molecules are shown by their SMILES. Hit rate of the full screen: of about 340,000 compounds, about 5,100 (1.5%) were called active. The sample as a whole holds a higher share of actives than the screen did. Values without a mark were called inactive.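 How the source made its calls: active means mean Tm shift, scaled 0 neutral to 100 positive control, at about 1.3% or above, every replicate too (limit read from the data); inconclusive means no clear call, values can overlap the other calls; inactive means the rest.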

For the test, the target named is Fibroblast growth factor 22 (Homo sapiens) (UniProt Q9HCT0). Briefly: FGF22 ligand-induced thermal stabilization – biophysical, thermal shift, single point, FGF22 synaptogenesis inhibitor project, primary screen (AID 651658). As to conditions: recombinant FGF22 thermal shift, SYPRO orange fluorescence; at 9.99 µM; stronger effect = higher value; percent of sucrose octasulfate shift, DMSO zero.
Fibroblast growth factor 22 (Homo sapiens), sequence (Q9HCT0 whole entry, looked up): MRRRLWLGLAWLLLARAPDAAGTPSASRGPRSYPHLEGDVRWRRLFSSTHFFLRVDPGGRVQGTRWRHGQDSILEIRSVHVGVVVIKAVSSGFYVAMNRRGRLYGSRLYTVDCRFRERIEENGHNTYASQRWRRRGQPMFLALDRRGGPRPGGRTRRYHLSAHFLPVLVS
`COc1cc(OC)cc(-c2nc3ccccc3c(=O)n2NC(=O)c2cccnc2Cl)c1`: the activity (Tm shift, normalised) was 0.323%. As for `O=C(NN1C(=O)C2C3C=CC(O3)C2C1=O)c1ccccc1` (stereo not given), the activity (Tm shift, normalised) is 1.65% (active). Regarding `C[C@H](CO)N1C[C@H](C)[C@H](CN(C)CC2CCCC2)Oc2ncc(-c3ccc(F)cc3)cc2C1=O`, the activity (Tm shift, normalised) was -0.41%.

For the molecule `CCNC(=O)c1cc2c(c(-c3cccc(C4=CCCC4)c3)n1)[C@H](CCO)N([S@@](=O)C(C)(C)C)C2`, the activity (Tm shift, normalised) is 0.297%. As to `CCc1cccc(NC(=O)O[C@H]2[C@H](OC(=O)Nc3ccccc3-c3ccccc3)[C@H](OC(=O)Nc3ccccc3-c3ccccc3)[C@@H](OC)O[C@@H]2CO)c1`, the activity (Tm shift, normalised) was -0.082%.

Consider `CO[C@@H]1CN(C)C(=O)c2cc(NS(=O)(=O)CC(F)(F)F)ccc2OC[C@H](C)N(C)C[C@H]1C`, for which the activity (Tm shift, normalised) is -0.229%. As for `C[C@@H]1CN([C@H](C)CO)C(=O)c2cc(NC(=O)C3CCCCC3)ccc2O[C@H]1CN(C)C(=O)Nc1ccccc1`, the figure is -0.036%; as for `CN(C)C(=O)C[C@H]1C[C@@H]2c3cc(NC(=O)NC4CCCCC4)ccc3O[C@@H]2[C@@H](CO)O1`, -7.03%. With `C[C@@H]1CN([C@H](C)CO)C(=O)Cc2cc(NC(=O)Nc3cccc4ccccc34)ccc2O[C@H]1CN(C)C(=O)Nc1ccc2c(c1)OCO2` the figure was -0.447%; with `CCc1cc2cc(OC)ccc2nc1SCC(=O)Nc1cc(OC)c(OC)cc1C(=O)O`, 43.1% (active).

As for `O=C(NCC1CC1)[C@@H]1[C@@H](CO)[C@@H]2Cn3c(ccc(-c4ccccc4)c3=O)[C@H]1N2C(=O)C1CC1`, the activity (Tm shift, normalised) is 0.292%. As to `CC(C)c1cc(C(=O)NC2CCCCCC2)c2ccccc2n1`, the activity (Tm shift, normalised) is -0.159%. In the case of `O=C1C=C(c2ccccc2)CCC1`, the activity (Tm shift, normalised) is 43.9% (active). As for `C[C@@H]1CN([C@H](C)CO)C(=O)c2cc(NS(=O)(=O)c3ccccc3)ccc2O[C@@H](C)CCCCO[C@H]1CN(C)S(=O)(=O)c1ccc(Cl)cc1`, the activity (Tm shift, normalised) is -0.893%. As for `CC1CCCN(CC(O)COCc2ccccc2)C1` (stereo not given), the activity (Tm shift, normalised) is 43.5% (active).

Consider `COc1ccc(N2CCN(C(=O)COC(=O)c3cccc(S(=O)(=O)Nc4ccccc4OC)c3)CC2)cc1`, for which the activity (Tm shift, normalised) is -0.159%. On to `COc1ccc(NC(=O)O[C@@H](c2ccc(OCCO)cc2)[C@@H](C)CCO)cc1`, for which the activity (Tm shift, normalised) was -1.48%. As for `CN(c1ccccc1)S(=O)(=O)c1cc(C(=O)OCC(=O)N2CCN(C(=O)c3ccco3)CC2)ccc1Cl`, the figure is 43.1% (active). As for `Cc1ccc(C(=O)C[n+]2cc(-c3ccccc3)n3c2CCCCC3)cc1`, the activity (Tm shift, normalised) is 44.4% (active). With `CO[C@H]1CN(C)C(=O)c2cc(NC(=O)C3CCC3)ccc2OC[C@H](C)N(Cc2nccs2)C[C@H]1C` the figure was -0.288%. On to `COCC(=O)Nc1ccc2c(c1)OC[C@H](C)N(C(=O)COC)C[C@@H](C)[C@H](OC)CN(C)C2=O`, for which the activity (Tm shift, normalised) was 0.165%. Consider `C[C@@H]1CN([C@H](C)CO)C(=O)Cc2cc(NC(=O)Cn3cnnn3)ccc2O[C@H]1CN(C)Cc1ccc(C(F)(F)F)cc1`, for which the activity (Tm shift, normalised) is 1.38% (active). In the case of `COCc1c(N)c(C)nc(Cl)c1C#N`, the activity (Tm shift, normalised) was 43% (active). Regarding `C[C@@H]1CCCCO[C@@H](CN(C)C(=O)C2CCCCC2)[C@H](C)CN([C@H](C)CO)C(=O)c2cc(NC(=O)c3ccccc3)ccc2O1`, the activity (Tm shift, normalised) was -0.449%. Regarding `Nc1ccc(C(=O)OCC(=O)NC2CCS(=O)(=O)C2)cc1[N+](=O)[O-]` (stereo not given), the activity (Tm shift, normalised) is 43.7% (active). Consider `COc1ccc(C2c3c(C)nn(-c4ccccc4)c3NC(=O)N2c2ccccc2)cc1` (stereo not given), for which the activity (Tm shift, normalised) was 42.9% (active). With `O=C(CN1C(=O)NC2(CCCC2)C1=O)Nc1cc(C(F)(F)F)ccc1N1CCOCC1` the figure was 0.22%; with `CCOc1cc(NC(=O)Nc2ccccc2)c(OCC)cc1NC(=O)CC`, -0.075%; with `C[C@H](NC(=O)C[C@H]1CC[C@H]2[C@@H](COC[C@H](O)CN2C(=O)Nc2cccc(Cl)c2)O1)c1ccccc1`, 0.797%. With `Cc1nc2sc3c(c2c(=O)n1NC(=O)CCl)CCCC3`, the activity (Tm shift, normalised) is 0.109%. In the case of `CC(=O)Nc1ccc(-c2csc(NC(=O)Nc3ccccc3)n2)cc1`, the activity (Tm shift, normalised) was 44.8% (active).

With `O=C(Nc1ccc(F)cc1)C(=O)c1cn(CC(=O)N2CCOCC2)c2ccccc12`, the activity (Tm shift, normalised) is -0.305%. With `C[C@H](CO)N1C[C@H](C)[C@@H](CN(C)S(=O)(=O)c2ccc(F)cc2)Oc2cc(C3=CCCC3)ccc2S1(=O)=O` the figure was -0.123%. With `Cc1cc(C)cc(NC(=O)C2CCCN(S(=O)(=O)c3ccc4[nH]c(=O)ccc4c3)C2)c1` (stereo not given) the figure was -0.297%.

On to `N#Cc1c(NC(=O)CCCl)sc2c1CCCCC2`, for which the activity (Tm shift, normalised) is 43% (active). With `Cc1cc(C(=O)O)ccc1[N+](=O)[O-]` the figure was 0.06%. In the case of `COc1ccc(NC(=O)N[C@H]2CC[C@@H](CCNC(=O)c3cc(Cl)cc(Cl)c3)O[C@H]2CO)cc1`, the activity (Tm shift, normalised) is 0.37%. For `CO[C@H]1CN(C)C(=O)c2cc(NC(=O)Nc3ccccc3F)ccc2OC[C@H](C)N(C)C[C@H]1C`, the activity (Tm shift, normalised) was -0.052%. `CC(C)NC(=O)Nc1ccc2c(c1)C(=O)N(C)[C@H]1CC[C@H](CC(=O)NCc3ccc(F)cc3)O[C@H]1CO2`: the activity (Tm shift, normalised) is 0.053%. With `O=C(CC(c1ccccc1)c1ccccc1)NCC(O)c1ccc([N+](=O)[O-])cc1` (stereo not given) the figure was -0.099%; with `Cc1cc(C)n(CC(=O)Nc2ccc([N+](=O)[O-])cc2)n1`, -0.311%; with `COc1ccc(C(=O)OCc2cc(=O)n3ccsc3n2)cc1F`, 44% (active). As for `COc1ccc(OC)c(NC(=O)CSc2nc(-c3ccccc3)cc(=O)[nH]2)c1`, the figure is -0.146%; as for `C[C@@H]1CCCCO[C@@H](CN(C)Cc2ccc(C(=O)O)cc2)[C@H](C)CN([C@@H](C)CO)C(=O)c2cc(NC(=O)Nc3ccc(C(F)(F)F)cc3)ccc2O1`, -0.357%. As to `CC(=O)N1c2ccc(S(=O)(=O)N3CCC(C(=O)NC4CCCCC4C)CC3)cc2CC1C` (stereo not given), the activity (Tm shift, normalised) was 0.24%. Regarding `N#C[C@@H]1[C@@H](c2ccc(-c3cccnc3)cc2)[C@H](CO)N1C(=O)Nc1ccc(F)cc1`, the activity (Tm shift, normalised) was 0.238%. Regarding `COc1ccc2c3c([nH]c2c1)[C@H](CO)N(C(=O)c1ccccc1)CC31CN(C(=O)Nc2cccc(F)c2)C1`, the activity (Tm shift, normalised) was 0.15%.

As to `CCC1([N+](=O)[O-])COC(c2ccc(C(C)C)cc2)OC1` (stereo not given), the activity (Tm shift, normalised) is 0.068%.

With `O=C(Nc1ccc(Cl)cc1)C1c2cccc[n+]2CC(=O)N1Cc1ccc2c(c1)OCO2` (stereo not given), the activity (Tm shift, normalised) is -0.124%. `Clc1ccc(C[n+]2cc(-c3ccccc3)n3c2CCC3)cc1`: the activity (Tm shift, normalised) is -0.249%. Turning to `C[C@H](CO)N1C[C@H](C)[C@@H](CN(C)C(=O)C2CCOCC2)Oc2cc(-c3ccc(C(=O)N(C)C)cc3)ccc2S1(=O)=O`, the activity (Tm shift, normalised) was -0.068%.

`Cc1ccc(S(=O)(=O)Oc2ccc(/C=N/NC(=O)c3ccncc3)cc2)cc1`: the activity (Tm shift, normalised) was 0.38%. With `C[C@H]1CCCCO[C@@H](CN(C)C(=O)Cc2ccccc2)[C@@H](C)CN([C@@H](C)CO)C(=O)c2cc(NC(=O)c3ccccc3)ccc2O1` the figure was -0.058%; with `COc1ccc(CNC(=O)C2CCN(S(=O)(=O)c3ccc(SC)cc3)CC2)cc1`, -0.235%. As for `O=S(=O)(Oc1ccccc1C(=S)N1CCOCC1)c1ccc(Cl)cc1`, the figure is 0%. With `O=C(CN(CC1CCCO1)C(=O)CNS(=O)(=O)c1ccc(F)cc1)NCc1ccco1` (stereo not given) the figure was 43.2% (active); with `COC(=O)c1ccc(NC(=S)Nc2cccc(C)n2)cc1`, 42.2%. For the molecule `CCS(=O)(=O)N1Cc2cc(C(=O)N(C)C)nc(-c3cccc(-c4ccc(C#N)cc4)c3)c2[C@H]1CCO`, the activity (Tm shift, normalised) is -0.41%.

`Cc1ccc(C(=O)N/C(=C/c2cccs2)C(=O)NCC2CCCO2)cc1` (stereo not given): the activity (Tm shift, normalised) was 42.9% (active). Turning to `C/C=C/c1ccccc1[C@@H]1[C@@H](CO)N(C(=O)CN2CCOCC2)[C@H]1C#N`, the activity (Tm shift, normalised) is -0.302%. In the case of `COc1ccc2c3c(n(C)c2c1)[C@@H](CO)N(C(=O)NC1CCCC1)CC31CCN(C(C)=O)CC1`, the activity (Tm shift, normalised) was -0.236%. As to `CC(=O)N1[C@@H](CO)[C@H](c2ccccc2)[C@@H]1CN(C)C(=O)CN1CCOCC1`, the activity (Tm shift, normalised) was 0.01%. Regarding `C[C@@H]1CCCCO[C@H](CN(C)Cc2ccccc2)[C@@H](C)CN([C@H](C)CO)C(=O)c2cc(NC(=O)Cc3ccccc3)ccc2O1`, the activity (Tm shift, normalised) is 0.467%. With `Cn1cc(Cl)c(C(=O)NNC(=S)Nc2cccc(Cl)c2)n1`, the activity (Tm shift, normalised) is 44.2% (active). With `COCc1[nH]nc2c1C(c1ccccc1)N(c1ccccc1)C2=O` (stereo not given) the figure was -0.061%; with `O=C(Nc1ccncc1)Nc1ccc(F)cc1`, 0.093%; with `Cc1ccc(NC(=O)CSc2nc(CSc3ccc(C)cc3)cc(=O)[nH]2)cc1`, 44% (active). Regarding `CN(C)C(=O)C[C@@H]1CC[C@H]2[C@@H](COC[C@H](O)CN2C(=O)c2ccncc2)O1`, the activity (Tm shift, normalised) was -0.192%. With `CCN1CCN(C(=O)CCN2C(=O)c3ccccc3C2=O)CC1` the figure was 44.1% (active). Turning to `CC(C)C(C(=O)NCc1ccco1)N(CC1CCCO1)C(=O)CNS(=O)(=O)c1ccc(F)cc1` (stereo not given), the activity (Tm shift, normalised) was -0.278%. In the case of `O=C(NC(=S)Nc1cccc2c(O)cccc12)c1cccc(Br)c1`, the activity (Tm shift, normalised) was -0.32%.

On to `O=C(COc1coc(CN2CCN(c3ccccc3F)CC2)cc1=O)N1CCc2ccccc21`, for which the activity (Tm shift, normalised) was -0.217%.

Take `CC(C)NC(=O)N(C)C[C@H]1OCCCC[C@@H](C)Oc2ccc(NC(=O)C3CCCCC3)cc2C(=O)N([C@H](C)CO)C[C@H]1C`: the activity (Tm shift, normalised) is -0.185%.

As for `COC(=O)[C@@H]1[C@@H](CO)[C@@H]2Cn3c(ccc(-c4ccccc4)c3=O)[C@@H]2N1C(=O)C1CC1`, the activity (Tm shift, normalised) was -0.013%. As for `C[C@@H](O)C#Cc1ccc([C@H]2[C@@H](CO)N3CCCCN(S(=O)(=O)c4ccccc4)C[C@@H]23)cc1`, the activity (Tm shift, normalised) was -0.117%.

`O=C(Nc1cccc(F)c1)NC1CCCCCCC1`: the activity (Tm shift, normalised) is 0.32%.

For `CC1CN(C(=O)c2cccc(NS(=O)(=O)c3ccc(Br)cc3)c2)CC(C)O1` (stereo not given), the activity (Tm shift, normalised) is 0.103%. Consider `CCCN1[C@@H]2c3ccc(C4=CCCC4)c(=O)n3C[C@@H]2[C@@H](CO)[C@@H]1C(=O)NCc1ccccn1`, for which the activity (Tm shift, normalised) is -0.078%. Regarding `CCCc1cn(CC[C@@H]2CC[C@@H](NC(=O)CCN3CCCCC3)[C@H](CO)O2)nn1`, the activity (Tm shift, normalised) is 0.083%. For `COc1cccc(CN2CC3(CN(Cc4ccccn4)C3)c3c([nH]c4cc(OC)ccc34)[C@@H]2CO)c1`, the activity (Tm shift, normalised) is 0.052%.
